Results reported in PubChem BioAssay AID651812 (National Center for Advancing Translational Sciences (NCATS), 2012).
Screen size: about 2,100 compounds; about 650 (31%) were called active. Roughly 16% stayed inconclusive and do not appear here. Some of the results follow. Values without a mark were called inactive. Calls come from the whole dose curve; as a rule, active = well fitted inhibition curve with a large enough effect; inconclusive = small, poorly fitted or top-dose-only effect; inactive = flat fitted curve, though single readings scatter.

Experiment: qHTS for inhibitors of Vif-A3G interactions: Cherry picks; note: nearly all actives have a fitted effect of over 80% in size; for activity, negative = fluorescence increase: % of control where 0% means no effect
Settings: HeLa A3G-eYFP + Vif (tagged APOBEC3G with the HIV-1 protein that degrades it), 24 h; Potency: eYFP fluorescence increase; series mostly up to 36.9 µM; activity, negative = fluorescence increase: at the top concentration
Outline: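 HeLa cells stably expressing A3G-eYFP and Vif, cultured overnight then exposed to compounds at several concentrations for 24 hours at 37 C, 5% CO2; cellular yellow fluorescence (488 nm ex, 500-530 nm em) imaged on Acumen, MG132 positive control.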
Potency is the fitted concentration of half-maximal effect.

SMILES	activity, negative = fluorescence increase	Potency
COc1cc2cc(-c3ccc(OC)c(OC)c3C)nc(N)c2cc1OC	-18.8%	
CCOC(=O)CCc1ccc(NC(=O)/C=C/c2ccc([N+](=O)[O-])o2)cc1		23.1 µM (active)
COc1ccc(NC(=O)/C(C#N)=C/C=C/c2ccco2)cc1	-1.01%	
COc1ccccc1Nc1nnc(SCC2CCCCO2)s1 (stereo not drawn)	-0.68%	
CSc1ccc(C2NC(=O)c3ccccc3N2)cc1 (stereo not drawn)	-4.95%	
Cc1nn(-c2ccc(F)cc2)c(Cl)c1/C=C1\C(=O)Nc2ccccc21	-7.22%	
CCOc1ccccc1Oc1nc(C)nc2c1oc1ccccc12	-1.4% [at 46.1 µM]	
Cc1ccc(/C=N/NC(=O)c2cc(-c3ccccc3)nc3ccccc23)o1	-9.54%	
O=S(=O)(Nc1ccc(C(O)(C(F)(F)F)C(F)(F)F)cc1)c1ccc(Cl)c2nonc12	-7.19%	
Cc1cccc(C)c1NC(=S)NC(C)CCc1ccccc1 (stereo not drawn)	8.84% [at 46.1 µM]	
CCCCn1c(N)c(N(CC(C)C)C(=O)Cc2ccc(S(=O)(=O)N3CCOCC3)s2)c(=O)[nH]c1=O		18.4 µM (active)
COc1ccc(C(=O)C(C)[n+]2ccc(C)c3ccccc32)cc1[N+](=O)[O-] (stereo not drawn)	2.06%	
CCN(CC)C(=O)Cn1c(=O)n(-c2ccccc2)c(=O)c2c3c(sc21)CCC3	11.4% [at 46.1 µM]	
CCCCN1C(=O)C2Cc3c([nH]c4ccccc34)CN2C1=S (stereo not drawn)		14 µM (active)
CC1C/C(=N\NC(N)=S)c2cc(Cl)ccc2S1 (stereo not drawn)	6.57% [at 46.1 µM]	
CCN(CC)c1ccc(/C=C(/C#N)c2nc3ccccc3[nH]2)c(OC(C)C)c1		0.58 µM (active)
CC(C)c1ccc(C(=O)NCCCNC(=O)c2cnccn2)cc1	-3.75%	
COc1cc(C(=O)OCC(=O)Nc2ccc(N3CCOCC3)cc2)ccc1OCC(C)C	0.73%	
Cn1cccc1/C=C1\CC(C(C)(C)C)C/C(=C\c2cccn2C)C1=O (stereo not drawn)		7.31 µM (active)
CCSc1nc2ccccc2n1C(=O)/C=C/c1ccc(OC)c(OC)c1	-5.86%	
COC(=O)COc1cccc2c(=O)n(CC(=O)NCc3ccccc3)ccc12	-15.8%	
CCn1nc(-c2ccccc2)c2nc3ccccc3nc21		16.4 µM (active)
CC1=CN2C(=N)/C(=C/c3ccc([N+](=O)[O-])o3)C(=O)N=C2S1		9.94 µM (active)
O=C(COC(=O)c1ccc(NS(=O)(=O)c2cccs2)cc1)NCc1ccco1	-2.14%	
C=CCSc1nc2sc3c(c2c(=O)n1CC)CCC3	1.48% [at 46.1 µM]	

SMILES	activity, negative = fluorescence increase	Potency
Cc1ccnc(N/C=C(\C#N)c2nc(-c3cccc(Br)c3)cs2)c1		14 µM (active)
COc1ccc(-n2c(O)c(/C=N/NS(=O)(=O)c3ccc(C)cc3)c3ccccc3c2=O)cc1OC		18.4 µM (active)
O=C(COc1ccccc1-c1ccccc1)NN=C1CCCC1	-2.76%	
Cc1ccc(NC(=O)c2ccc(NCc3ccco3)c([N+](=O)[O-])c2)cc1Cl		18.4 µM (active)
CN1C2CCC1/C(=C/c1cccn1C)C(=O)/C2=C\c1cccn1C		18.4 µM (active)
COc1cc(C(=O)N/N=C(\C)c2ccccn2)cc(OC)c1OC	-24%	
CN(C)c1ccc(/C=C/c2ccnc3ccc(Br)cc23)cc1		2.59 µM (active)
CCN(CC)c1ccc(/C=C/c2cc(-c3ccccc3)c3ccccc3n2)cc1		11.2 µM (active)
CCC(=O)Nc1nc2ccc(NC(=O)c3cc(OC)c(OC)c(OC)c3)cc2s1	0.0932%	
CN(C)c1ccc(C=C2SC(=S)NC2=O)cc1		11.2 µM (active)
O=[N+]([O-])c1ccc(N/N=C/c2sc(N3CCOCC3)nc2-c2ccccc2)c(S(=O)(=O)Nc2ccccc2Cl)c1		11.6 µM (active)
O=C(c1ccccc1)C(CN1CCCCC1)c1ccccc1 (stereo not drawn)	-1.48%	
CC(C)OC(=O)c1cc(C(=O)c2cc(F)ccc2O)coc1=N		20.6 µM (active)
CCOc1ccccc1Nc1nnc(-c2cc3cc(OC)ccc3oc2=O)s1		7.31 µM (active)
COc1ccc(C(=O)Nc2sc3c(c2C#N)CCN(C(C)=O)C3)cc1	-8.58%	
N#C/C(=C/c1ccc(-c2ccc([N+](=O)[O-])cc2)o1)C(=O)Nc1nc(-c2cccs2)cs1	-19.8% [at 46.1 µM]	
Cc1ccc(SC2=C(Sc3ccc(C)cc3)C(=O)c3ccccc3C2=O)cc1		16.4 µM (active)
COc1ccc(-c2cnnc(N/N=C/c3ccc(O)c(OC)c3)n2)cc1	-16.7%	
O=C(/C=C/c1ccco1)NC(=S)Nc1ccc(N2CCCC2)cc1	-9.35%	
COc1ccc(-c2cc(NC(C)=O)c3ncc(-c4cc(OC)c(OC)c(OC)c4)n3c2)cn1	-25.2%	
Cc1cc2nc3c(=O)n(C4CCCCC4)c(=O)[nH]c3nc2cc1N		16.4 µM (active)
CCOC(=O)CSC1=C(C#N)C(c2ccc(C)s2)CC(=O)N1 (stereo not drawn)	-2.09%	
O=C(O)CSc1cc(NS(=O)(=O)c2cccc([N+](=O)[O-])c2)c2ccccc2c1O	1.69%	
S=C(NC1CCCCC1)N(CCc1ccccc1)CCc1ccccc1	-9.72% [at 46.1 µM]	
Cc1ccc(C2NC(=O)c3ccccc3N2)s1 (stereo not drawn)	-2.05%	

SMILES	activity, negative = fluorescence increase	Potency
COc1ccc2nc(NC(=O)c3ccc([N+](=O)[O-])o3)sc2c1	-10.5%	
CC(C)CC(=O)NC(=S)N(Cc1ccccc1)Cc1ccccc1	6.36% [at 46.1 µM]	
COc1cc(CNCCSc2nnnn2C)ccc1OCc1c(F)cccc1Cl	-0.389% [at 46.1 µM]	
CSc1nsc(/C=C/Nc2ccc(F)cc2)c1C#N	4.62% [at 46.1 µM]	
CCSC1=N/C(=C\C=C2/Oc3ccccc3N2CC)C(=O)S1		14.6 µM (active)
Cc1ccc2nsnc2c1NC(=O)c1ccc(-c2cc(Cl)ccc2Cl)o1		15.8 µM (active)
CC1Sc2ccc(C(=O)NCc3ccccn3)cc2NC1=O (stereo not drawn)	-21% [at 46.1 µM]	
Cc1ccc(/C(C#N)=C\c2ccc(N3CCOCC3)o2)cc1		19.8 µM (active)
CCCNc1c(F)c(F)c2c(C)c3ccccc3nc2c1F		17.7 µM (active)
Cc1cccc(NC(=O)/C=C/c2ccc([N+](=O)[O-])s2)c1		4.11 µM (active)
CO/N=C\CC(=O)Nc1ccc(Oc2ccccc2)cc1	-4.61%	
O=C(NC12CC3CC(CC(C3)C1)C2)c1ccc([N+](=O)[O-])o1	-1.29%	
CCC(C)Sc1ccc(-c2nc3cc(C)ccn3c2NC2CCCCC2)cc1 (stereo not drawn)	-1.53% [at 46.1 µM]	
CCOc1ccc(/C=N/NC(=O)c2cc3c(OC)cc(OC)c(OC)c3[nH]2)cc1	1.38%	
Cc1ccnc(NC(=S)NC(=O)/C=C/c2ccco2)c1	-1.03%	
CCOc1ccc(C(=O)COC(=O)Cc2n[nH]c(=O)c3ccccc23)cc1	-3.45%	
COc1ccc(-n2cc3c(-c4cccc(Br)c4)nnc(C)c3n2)cc1	-8.67% [at 46.1 µM]	
O=c1oc2c3c4c(cc2c(C(F)(F)F)c1CCN1CCOCC1)CCCN4CCC3		7.31 µM (active)
COc1ccc(-c2cc(NC=O)c3ncc(-c4ccc(OC)c(OC)c4)n3c2)cc1OC	-17.9%	
COC(=O)c1sc(N)c(C(=O)OC)c1COC(=O)c1c(C)noc1C	-2.04%	
Cc1cc(C)c(/C=C2\C(=O)Nc3ccccc32)[nH]1		18.4 µM (active)
CC(C)COc1ccc(C(=O)N/C(=C/c2cccc([N+](=O)[O-])c2)C(=O)O)cc1	-7.22%	
Cc1ccc2nc3c(cc(S(=O)(=O)c4ccccc4)c(=N)n3Cc3ccco3)c(=O)n2c1		29.1 µM (active)
COc1cc(SC)ccc1C(=O)N1CCN(c2ccccc2OC)CC1	-7.48%	
Cc1nc2c3ccccc3n(Cc3ccccc3F)c2s1	5.45%	

SMILES	activity, negative = fluorescence increase	Potency
O=C(C(=O)N1CCN(c2ccccc2Cl)CC1)c1c[nH]c2ccccc12	1.33%	
O=C(NCCc1ccccc1Cl)c1ccc(Cn2c(=O)c3cccn3c3cccnc32)cc1		18.4 µM (active)
Cc1ccc(-c2cc(NC=O)c3ncc(-c4cccc(C(=O)N(C)C)c4)n3c2)cc1	-12.4%	
Oc1ccc(C=NNC(=S)Nc2ccc(F)cc2)c(O)c1	-14.8% [at 46.1 µM]	
Cc1ccc(O)c(Nc2c3ccccc3nc3ccccc23)c1	-3.08% [at 46.1 µM]	
COc1ccc(NC(=O)CSc2ccc3c4c(cccc24)C(=O)c2ccccc2-3)cc1		7.31 µM (active)
O=[N+]([O-])c1ccc(/C=N/Nc2ccc3ccccc3c2)o1		4.44 µM (active)
ClCC1NCC(c2ccccc2Cl)c2c1[nH]c1ccccc21 (stereo not drawn)	-1.72% [at 46.1 µM]	
CC(=O)c1cccc(-c2ccnc3c2CC(C(=O)Nc2ccc4c(c2)OCO4)O3)c1 (stereo not drawn)	-0.931%	
CCOc1ccccc1C1CC(c2cccs2)=NN1S(C)(=O)=O (stereo not drawn)		13 µM (active)
COc1cc(OC)c(/C=C/c2ccnc3ccccc23)c(OC)c1	-10% [at 46.1 µM]	
CC(C)N1CCc2c(sc(NC(=O)c3ccc(S(=O)(=O)N4CCOCC4)cc3)c2C#N)C1		20.6 µM (active)
CC(=O)c1cc2c(cc1NS(=O)(=O)c1ccc(C)cc1)OCCO2	-0.455%	
COc1ccc(Cn2c(C)nc3c(c2=O)c2nc4ccccc4nc2n3Cc2ccco2)cc1		5.8 µM (active)
Cc1ccc(CNC(=O)C2CC(c3cc(C(F)(F)F)cc(C(F)(F)F)c3)=NO2)o1 (stereo not drawn)	-0.774%	
COc1cccc(-c2ccc3c(N)c(C(=O)c4ccc(Br)cc4)sc3n2)c1		16.4 µM (active)
COC(=O)c1ccc(Oc2cc(C)nc(SC)n2)cc1	-10.7%	
COc1ccc2nc(NC(=O)c3nc(S(=O)(=O)Cc4cccc(C)c4)ncc3Cl)sc2c1	-0.58% [at 46.1 µM]	
Cc1ccc(NC(=O)CSc2ccccc2NC(=O)c2cccc(Cl)c2)cc1Cl	2.74% [at 46.1 µM]	
COc1ccc2[nH]c(C(=O)N/N=C/c3ccc(OC)c(O)c3)cc2c1	-3.2%	
COC(=O)Nc1ccc(S(=O)(=O)N2CCCc3ccccc32)cc1	-4.64%	
CO/N=C/c1ccc(OC)c(Oc2nc(OC)cc(OC)n2)c1	-8.03%	
CCC1CC=CC2C1C(=O)N(Cc1ccccc1)C2c1ccoc1 (stereo not drawn)	-8.78% [at 46.1 µM]	
